In all, about 5,500 compounds went through this assay and about 2,000 (36%) were called active. Another 18% or so got no clear call; they are omitted. Rule as the data show it: active = normalized growth mostly below about 0.91 (no sharp cut-off); inconclusive = no clear call, values can overlap the other calls; inactive = mostly above about 0.92. The list shows a part of the results.
Test: chemical genetic growth profiling, strain panel (AID 1159580);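 also: tested at 20 µM; growth read once vehicle control cultures reached saturation at 30 °C; 1 = growth at the plate median or of vehicle wells; lower values mean less growth of the strain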
Conditions: S. cerevisiae deletion strains, growth OD

Measured: normalized growth

CCN(CC)CCNC(C(=O)OCCC(C)C)c1ccccc1 (stereo not drawn)
inactive: locus YHR030C, strain SLT2, active compounds read low 0.984 | locus YHR079C, strain IRE1, active compounds read low 0.986 | locus YJL095W, strain BCK1, active compounds read low 0.979 | locus YJR066W, strain TOR1, active compounds read low 0.913 | locus YLR113W, strain HOG1, active compounds read low 1.03 | locus YNL183C, strain NPR1, active compounds read low 0.916 | locus YOR231W, strain MKK1, active compounds read low 0.978 | locus YPL256C, strain CLN2, active compounds read low 0.964
